Results filed as inconclusive are left out. Where a call stands in place of a potency, no number is given. Activity calls are given as the source filed them. The call rests on the fitted dose curve; in most records, active means well fitted curve in the direction sought with a large enough effect; inconclusive means small, poorly fitted or top-dose-only effect, or another doubt; inactive means no such curve, though single readings can be large; an effect the other way counts as inactive or inconclusive.

In assay [1] the target is Aldehyde dehydrogenase, mitochondrial (Homo sapiens) (UniProt P05091). In words: qHTS for Inhibitors of the Aldehyde Dehydrogenase Family (ALDH2) Primary screen (AID 2061308). Further: nearly all actives have a fitted effect of over 55% in size.
Assay [2] addresses Retinaldehyde dehydrogenase 3 (Homo sapiens) (UniProt P47895). The experiment in a line: qHTS for Inhibitors of the Aldehyde Dehydrogenase Family (ALDH1A3) Primary screen (AID 2061315). A general note: Quantitative high-throughput screening tests each substance at several concentrations.

In the case of `O=[S+]([O-])(c1ccc(N2CCOCC2)nc1)N1CCN([S+](=O)([O-])c2c(F)cccc2F)CC1`, the Potency result in assay [1] and in assay [2] was “inactive” throughout.

As to `Cc1ccc(S(=O)(=O)Nc2cccc(C(=O)Nc3nc(-c4ccccc4)cs3)c2Cl)cc1`, the Potency result in assay [1] and in assay [2] was “inactive” throughout.

For `Cc1ccnc(NC(=S)N2CC3CN(c4ccc(Cl)cc4C(F)(F)F)CC3C2)c1` (stereo unspecified), the Potency result in assay [1] and in assay [2] was “inactive” throughout.

On to `Fc1cccc(-c2ccc(Nc3nc(-c4ccncc4)nc4ccccc34)cc2F)c1`, for which the Potency entry in assay [1] and in assay [2] was “inactive” each time.

For the molecule `Cc1ccc(S(=O)(=O)Nc2ccc(Br)cc2C(=O)Nc2nc(-c3ccccc3)cs2)cc1`, the Potency entry in assay [1] and in assay [2] was “inactive” each time.

On to `Cc1cc2c(s1)c1cnn(Cc3c(F)c(F)c(C)c(F)c3F)c(=O)c1n2C`, for which the Potency entry in assay [1] and in assay [2] was “inactive” in each case.

With `O=C(Nc1ccc(F)nc1)Nc1nnc(-c2ccncc2)s1`, the Potency result in assay [1] and in assay [2] was “inactive” in each case.

Turning to `COc1cccc(NC(=O)c2cc(-c3ccc(C)c(C)c3)nc3ccccc23)c1`, the Potency result in assay [1] and in assay [2] was “inactive” each time.

In the case of `Cc1cnc(-c2ccccc2C(C)C)nc1NCC1CCN(c2cnccn2)CC1`, the Potency entry in assay [1] and in assay [2] was “inactive” throughout.

As for `O=C(O)c1ccc2c(c1)C(=O)N([C@@H](Cc1ccc(O)cc1)C(=O)O)C2=O`, the Potency result in assay [1] and in assay [2] was “inactive” each time.

`N#Cc1cccc(-c2noc(-c3ccccc3F)n2)c1`: the Potency entry in assay [1] and in assay [2] was “inactive” each time.

Take `COc1ccc(-c2ccc(Nc3nc(-c4ccncc4)nc4ccccc34)cc2F)cc1F`: the Potency entry in assay [1] and in assay [2] was “inactive” throughout.

On to `N#Cc1ccc(-c2ccc(=O)n(CC(=O)NCCc3ccccc3)n2)cc1`, for which the Potency result in assay [1] and in assay [2] was “inactive” in each case.

For the molecule `Cc1cccc(-n2cnc3cc(C(=O)N4CC(C)CC(C)C4)ccc32)c1` (stereo unspecified), the Potency entry in assay [1] and in assay [2] was “inactive” each time.

`Cn1nnnc1Sc1ncnc2scc(-c3ccccc3Cl)c12`: the Potency result in assay [1] and in assay [2] was “inactive” throughout.

Consider `CC(C)(C)C1CCC(C(=O)Nc2ccc(S(=O)(=O)Nc3nccs3)cc2)CC1` (stereo unspecified), for which the Potency entry in assay [1] and in assay [2] was “inactive” throughout.

Consider `COc1ccc(Oc2c(Cl)cnn(-c3cc(C)cc(C)c3)c2=O)cc1`, for which the Potency entry in assay [1] and in assay [2] was “inactive” in each case.

With `CCN1CCN(c2cccc(Nc3nn4c(=O)c5ccccc5nc4s3)c2)CC1`, the Potency entry in assay [1] and in assay [2] was “inactive” throughout.

In the case of `CCn1c(-c2nonc2N)nc2c(C#CC(C)(C)O)ncc(OCC3CCCNC3)c21` (stereo unspecified), the Potency entry in assay [1] and in assay [2] was “inactive” in each case.

For `COc1ccc(C2c3c(ncn(CCCc4ccccc4)c3=N)Oc3ccc4ccccc4c32)cc1OC` (stereo unspecified), the Potency entry in assay [1] and in assay [2] was “inactive” throughout.

For the molecule `Cc1nnc2sc(-c3cccc(NC(=O)c4ccc(-c5cccc(Cl)c5)o4)c3)nn12`, the Potency entry in assay [1] and in assay [2] was “inactive” in each case.

`O=C(O)c1ccc(-c2nn3c(=O)cc(N4CCNCC4)nc3s2)cc1`: the Potency entry in assay [1] and in assay [2] was “inactive” throughout.

In the case of `CN(Cc1ccc(-c2ccccc2)cc1)c1nc(-c2ccccc2C(F)(F)F)nc2ccccc12`, the Potency entry in assay [1] and in assay [2] was “inactive” each time.

Consider `FC(F)(F)c1cccc(-c2nc(NCc3ccc(-c4ccnc(C(F)(F)F)c4)cc3)c3ccccc3n2)c1`, for which the Potency result in assay [1] and in assay [2] was “inactive” each time.

With `CC(C)(C)OC(=O)Cc1nnc(-c2nc3ccccc3[nH]2)s1`, the Potency result in assay [1] and in assay [2] was “inactive” each time.

For the molecule `COCCCc1cc(F)c(S(=O)(=O)N2CCN(S(=O)(=O)c3ccc4c(c3)OCCO4)CC2)cc1F`, the Potency entry in assay [1] and in assay [2] was “inactive” in each case.

For the molecule `CC(=O)O[C@@]1(C)[C@@H]2CC(=C(C)C)C(=O)C[C@@]2(C)CC[C@H]1OC(=O)C1(C)OC1C` (stereo partly specified), the Potency result in assay [1] and in assay [2] was “inactive” throughout.

With `Cc1ccc(NS(=O)(=O)c2ccc3c(c2)CC(=O)N3C)cc1C`, the Potency result in assay [1] and in assay [2] was “inactive” each time.

Consider `Cc1cc(-c2ccccc2)n2ncc(C(=O)Nc3ccccc3Sc3ccccc3)c2n1`, for which the Potency result in assay [1] and in assay [2] was “inactive” in each case.

Consider `CC(=O)C1CCN(c2ncc(-c3ccc4c(c3)OCCCO4)s2)CC1`, for which the Potency result in assay [1] and in assay [2] was “inactive” in each case.

For `CC1=C(C(=O)NC2CCCCC2)C(c2ccccc2Br)N=C(Nc2nc3ccccc3o2)N1` (stereo unspecified), the Potency result in assay [1] and in assay [2] was “inactive” each time.

In the case of `Cc1cc2c(s1)c1cnn(Cc3cc(F)c(F)cc3F)c(=O)c1n2C`, the Potency entry in assay [1] and in assay [2] was “inactive” throughout.

On to `Cc1cccc(CNc2ncnc3ccc(-c4ccoc4)cc23)c1`, for which the Potency entry in assay [1] and in assay [2] was “inactive” in each case.

As for `Cc1cc(C)nc(NC(=S)N2CCN(c3cccc4nccn34)CC2)c1`, the Potency entry in assay [1] and in assay [2] was “inactive” in each case.

`O=C(O)c1ccc2c(c1)C(=O)N([C@H](Cc1ccc(Cl)cc1)C(=O)O)C2=O`: the Potency entry in assay [1] and in assay [2] was “inactive” in each case.

As to `O=C(OCC#CCSc1nnc(-c2cccc3ccccc23)o1)c1ccc(F)cc1F`, the Potency entry in assay [1] and in assay [2] was “inactive” throughout.

`Cc1nc2ccccn2c1C(O)(c1ccccc1)c1ccccc1`: the Potency entry in assay [1] and in assay [2] was “inactive” throughout.

Turning to `O=C(NC1CCCc2c1cnn2-c1ccc(F)cc1F)c1cnon1` (stereo unspecified), the Potency result in assay [1] and in assay [2] was “inactive” in each case.

As for `Cc1ccc(CNc2ccc(N3CCN(C(=O)OC(C)(C)C)CC3=O)cc2)cc1`, the Potency result in assay [1] and in assay [2] was “inactive” in each case.

In the case of `O=C1c2ccccc2C(=O)N1c1cccnc1`, the Potency entry in assay [1] and in assay [2] was “inactive” in each case.

With `COc1ccc(C(=O)N(Cc2ccccc2)Cc2ccccc2)cc1COc1ccc(NC(C)=O)cc1`, the Potency entry in assay [1] and in assay [2] was “inactive” in each case.

Consider `CC(=O)Nc1sc2c(c1-c1cccc3ccccc13)CCNC2`, for which the Potency result in assay [1] and in assay [2] was “inactive” in each case.

Regarding `CCCCCNc1oc(-c2cccc3ccccc23)nc1C#N`, the Potency entry in assay [1] and in assay [2] was “inactive” throughout.

Values taken from PubChem BioAssay (NCATS).
